Results on 64 compounds are retold here after PubChem BioAssay AID2540 (Sanford-Burnham Center for Chemical Genomics, 2010).

Hit rate of the full screen: of about 330,000 compounds, about 4,100 (1.2%) were called active. Cut-off read from the data, not from the text of the source: active = inhibition above about 50%; inactive = the rest. For the sample, actives were picked, then their nearest neighbours and some compounds at random.

The target of this assay is Sentrin-specific protease 8 (Homo sapiens) (UniProt Q96LD8). As to the kind of experiment: SENP8 protease inhibitors, primary screen, biochemical, luminescence (AID 2540). As to conditions: purified SENP8, Z-RLRGG-aminoluciferin cleavage, at 10 µM, stronger effect = higher value.
Chain of Sentrin-specific protease 8 (Homo sapiens) (Q96LD8 whole entry, looked up): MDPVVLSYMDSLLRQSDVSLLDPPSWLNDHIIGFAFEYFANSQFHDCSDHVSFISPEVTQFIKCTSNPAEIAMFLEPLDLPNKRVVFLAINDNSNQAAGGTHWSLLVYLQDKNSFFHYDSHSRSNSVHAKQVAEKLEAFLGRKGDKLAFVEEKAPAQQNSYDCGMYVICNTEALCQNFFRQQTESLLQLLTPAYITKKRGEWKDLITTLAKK
Consider `CCOc1ccc(C(=O)Nc2cccc(SC)c2)cc1`, for which the inhibition is 82.4% (active).
In the case of `O=C(Nc1cccc([N+](=O)[O-])c1)c1ccc2c(c1)OCO2`, the inhibition is 59.1% (active).
For the compound `COC(C/C=C/C(=O)[C@@H](C)OCc1ccccc1)OC`, the inhibition is -1.1% (inactive).
On to `Cc1cccc(Nc2ccccc2C(=O)NCc2ccco2)c1C`, for which the inhibition was -4.58% (inactive).
To `O=C(Nc1cccc(NC(=O)c2cccc(F)c2)c1)c1ccccc1` belongs -15.3% (inactive); to `COc1cccc(C(=O)c2cc3ccc(O)cc3oc2=O)c1`, 96.9% (active).
For the compound `COc1ccccc1NC(=O)CCC(=O)OC(C)C(=O)c1ccccc1` (centres undefined), the inhibition is -4.92% (inactive).
To `O=C(c1cnn(-c2ccc(Cl)cc2)c1)c1ccccc1O` belongs 91.4% (active); to `CCOC(=O)c1sc(N(Cc2ccccc2)C(=O)CN2C(=O)CN(C)C2=O)nc1C`, 5.69% (inactive).
Consider `Cc1ccc(S(=O)(=O)N2CCCCC2)cc1NC(=O)c1cccnc1`, for which the inhibition is -12.3% (inactive).
Take `CCOC(=O)c1cnc2sccn2c1=O`: the inhibition was -2.74% (inactive).
The same measure for `COc1cccc(/C=C/c2ccc3ccccc3n2)c1OC(C)=O`: 17.7% (inactive); for `COc1ccc(-c2cc3ccc(OCc4nn[nH]n4)cc3oc2=O)cc1`: 39.6% (inactive).
For `Cc1ccc2nc(-c3ccc(Br)cc3)cn2c1`, the inhibition is 74.4% (active).
The same measure for `C[C@H](NC(=O)C1CCN(S(=O)(=O)c2ccccc2)CC1)C(=O)NCc1ccccc1`: -3.77% (inactive); for `CCCc1cc(=O)[nH]c(SCc2ccc(C#N)cc2)n1`: 0.541% (inactive).
To `O=C(Nc1nnc(S(=O)(=O)N2CCOCC2)s1)c1cccc(Br)c1` belongs 6.23% (inactive); to `O=C(CSc1cccc[n+]1[O-])NCCCc1ccccc1`, 3.26% (inactive).
The same measure for `COc1ccc(C)cc1N(C)C(=O)c1coc(=O)c2ccccc12`: -8.47% (inactive); for `Cc1ccc(-n2ncc3c(Nc4cccc(C(=O)O)c4)ncnc32)cc1`: 90.4% (active).
Consider `COc1ccc(C2/C=C\CN(S(=O)(=O)c3cccs3)CC(=O)N2Cc2ccc(F)cc2)cc1` (centres undefined), for which the inhibition was -0.424% (inactive).
The same measure for `Cc1cc(C(=O)Nc2nnc(C3CC3)s2)c(C)s1`: 74.1% (active); for `NC(=O)[C@H]1CC2(CC(c3cccc(NC(=O)[C@H]4CCC(=O)N4)c3)=NO2)CN1C(=O)c1ccccc1C(=O)c1ccccc1` (some centres undefined): 2.84% (inactive).
In the case of `CCOc1ccc(S(=O)(=O)N/N=C(\C)c2ccc(Cl)c(Cl)c2Cl)cc1`, the inhibition was 1.79% (inactive).
With `O=C(NN=Cc1ccc(N2CCOCC2)cc1)c1cc2ccccc2cc1O`, the inhibition was -1.63% (inactive).
For the compound `Cc1nc(N2CCCCC2)sc1C=O`, the inhibition was 1.41% (inactive).
The same measure for `Clc1ccc(CSc2nnc([C@@H]3CCCN3)o2)cc1`: -0.161% (inactive); for `CCc1ccc(NC(=O)N2CCc3ccccc3C2)cc1`: -3.45% (inactive).
To `O=c1[nH]n(-c2ccc([N+](=O)[O-])cc2)c(=O)c2ccccc12` belongs -5.71% (inactive); to `CCOc1ccc(N/C=C/C(=O)c2ccccc2)cc1`, 93.7% (active).
In the case of `COc1ccc(CNc2c(CO)cnc3c2cnn3C)cc1`, the inhibition was 3.66% (inactive).
To `Cc1ccc(S(=O)(=O)N2CCCCC2)cc1C(=O)N1CCN(CCO)CC1` belongs 4.2% (inactive); to `COc1ccc(C/C(C)=N/NC(=O)c2cc(C)oc2C)cc1`, -5.88% (inactive).
On to `COc1ccc(NC(=O)C2COc3ccccc3O2)cc1` (centres undefined), for which the inhibition was -15.1% (inactive).
The same measure for `O=C(CCCCCn1c(=S)[nH]c2ccsc2c1=O)NC1CCCCC1`: 0.315% (inactive); for `O=c1[nH]c(CCl)nc2cc(-c3ccc(Cl)cc3)sc12`: 90.6% (active); for `Cc1nc2cc(NC(=O)Nc3cccc(F)c3)ccc2n1C`: 90.8% (active).
To `COc1ccccc1CNC(=O)CSc1nc(=O)n(Cc2ccncc2)c2c1CCC2` belongs -3.51% (inactive).
As to `O=S(=O)(Nc1ccc2nc(N3CCOCC3)sc2c1)c1ccccc1`, the inhibition was 9% (inactive).
As to `O=C(NCc1cccnc1)c1cccc(-c2cc3ccccc3oc2=O)c1`, the inhibition was -8.55% (inactive).
On to `Cc1ccc(CNC(=O)CCNS(=O)(=O)c2ccc(Br)s2)cc1`, for which the inhibition is -3.11% (inactive).
`COc1cc(N=Cc2c(O)c3ccccc3oc2=O)c(OC)cc1Cl`: the inhibition is 20% (inactive).
Regarding `COc1ccc([N+](=O)[O-])cc1NC(=O)C(C)OC(=O)C1c2ccccc2Oc2ccccc21` (centres undefined), the inhibition was -5.39% (inactive).
To `Cc1cc(NC(=O)c2ccc(F)cc2)ccc1NC(=O)c1ccco1` belongs 55.5% (active); to `COC(=O)c1ccc(NCC(=O)N2CCCCCC2)cc1`, -5.06% (inactive); to `CC1(C)Cc2ccccc2-c2nnc(-c3cccc(O)c3)n21`, -5.27% (inactive).
To `CN(C(=O)c1cc2c(=O)n3ccccc3nc2s1)C1CCCCC1` belongs -2.55% (inactive); to `Cn1c(CCN2CCCCCC2)nc2cc(NC(=O)Nc3ccccc3)ccc21`, 1.11% (inactive).
Take `Cc1ccnc(N2C(=O)c3ccc([N+](=O)[O-])cc3C2=O)c1`: the inhibition was 6.9% (inactive).
For the compound `COCCOC(=O)c1sc(=S)n(CCOC)c1N`, the inhibition was -1.86% (inactive).
The same measure for `C=CCN(C(=O)Nc1ccc2c(c1)nc(C)n2C)c1ccccc1`: 0.305% (inactive); for `CCc1ccc(NC(=O)C(=O)NNC(=O)c2cccs2)cc1`: 69.7% (active); for `O=C(CSc1nc2ncccc2[nH]1)Nc1ccc2c(c1)OCCO2`: -1.02% (inactive).
Consider `CCOC(=O)C1CCN(S(=O)(=O)c2ccc3c(c2)N(C(C)=O)CCO3)CC1`, for which the inhibition is -1.03% (inactive).
To `O=C(N/N=C/c1ccc([N+](=O)[O-])cc1)C(=O)N1CCCC1` belongs -9.06% (inactive); to `Cc1[nH]n(-c2ccccc2)c(=O)c1N=Nc1ccccc1C(=O)N1CCCCC1`, -1.4% (inactive); to `COc1ccc(C(=O)/C=C/Nc2ccccn2)cc1`, 95.5% (active).
With `CCOc1ccc(NC(=O)C/C(C)=N/NC(=O)Cc2cccs2)cc1`, the inhibition is -7.21% (inactive).
Turning to `O=C(Cn1cc(C(=O)C2CC2)c2ccccc21)Nc1ccccc1Cl`, the inhibition is 5.51% (inactive).
The same measure for `CCc1noc(C)c1C(=O)Nc1nc(-c2ccccc2)cs1`: -12.4% (inactive); for `CCN1CCN(c2ccc(S(=O)(=O)N3CCCCC3)cc2NC(=O)c2cccc(NC(C)=O)c2)CC1`: -4.93% (inactive); for `Brc1ccc(-c2nnc(-c3ccccc3)o2)o1`: 35.5% (inactive).
To `CCOC(=O)/C(=C\c1ccc([N+](=O)[O-])cc1)C(=O)c1cc(C(C)=O)c(Nc2ccccc2)s1` belongs 6.19% (inactive).
Consider `CC(C)N(C(=O)Cn1cc(SCC(=O)N2CCCC2)c2ccccc21)C(C)C`, for which the inhibition was 55.6% (active).
